Laboratory results taken from PubChem BioAssay (NCATS).
Results filed as inconclusive are left out. A call without a number means that no potency is given here. Unmarked numbers belong to inactive results. Active and inactive are the calls of the source. The call rests on the fitted dose curve; in most records, active means well fitted cell-killing curve with a large enough effect; inconclusive means small, poorly fitted or top-dose-only effect; inactive means flat fitted curve, though single readings scatter.

Assay: Cellular viability qHTS for adrenocortical cancer (ACC) cell line NCI-H295R (AID 1963990); further: nearly all actives have a fitted effect of over 60% in size
Conditions: CellTiter-Glo ATP luminescence, 48 h; series mostly up to 46.1 µM
Procedure, shortened: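 CellTiter-Glo ATP luminescence, read 48 h after compound addition, measured viability of NCI-H295R adrenocortical cells grown serum-free with ITS. Final concentrations spanned up to 46 uM. Data normalized to DMSO and doxorubicin, fitted for IC50 and maximal response.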

Compound	Potency	activity change, negative = viability loss
CCCCCC1Nc2cc(C(F)(F)F)c(S(N)(=O)=O)cc2S(=O)(=O)N1 (stereo not drawn)	inactive	
CC(C)(Cc1c[nH]c2ccccc12)NCC(O)COc1ccccc1C#N (stereo not drawn)	inactive	
O=C(Nc1ccccc1)Nc1ccc(-c2ccc(C(=O)[C@@H]3CCC[C@H]3C(=O)O)cc2)cc1	inactive	
c1ccc2c(c1)CCCC2C1=NCCN1 (stereo not drawn)	inactive	
OC(CCCN1CCCCC1)(c1ccccc1)c1ccccc1	inactive	
C[C@]12CC[C@H](O)CC1=CC[C@@H]1[C@@H]2CC[C@]2(C)C(c3cccnc3)=CC[C@@H]12	inactive	
c1ccc(CNCCNCc2ccccc2)cc1	inactive	
O=C1NC(=O)/C(=C/c2ccc(-c3ccc(F)cc3O)o2)S1	25.1 µM (active)	
Cn1c(=O)c(Oc2ccc(F)cc2F)cc2cnc(NC3CCOCC3)nc21	inactive	
NC(N)=NCCN1CCCCCCC1		7.14% [at 0.587 µM]
C[n+]1cc2c3c(ccc2c2ccc4cc5c(cc4c21)OCO5)OCO3	1.42 µM (active)	
CC(C)(Oc1ccc(Cl)cc1)C(=O)OCCCOC(=O)C(C)(C)Oc1ccc(Cl)cc1	inactive	
OC(CCN1CCCCC1)(c1ccccc1)c1ccccc1	inactive	
